Screens (PubChem BioAssay)
Compounds with a hit are over-represented: about 15% of the library has one in this group of screens.
RORg inh – inhibitors of mouse ROR gamma transcriptional activity | P51450 | Drosophila S2 Gal4-RORgamma UAS-luciferase reporter, 20 h | Potency, µM (doses to about 53.6 µM), for the others: at the highest dose activity change, negative = inhibition, actives largely listed as inhibitors | 5.4% of 310,000 active; also: nearly all actives have a fitted effect of over 60% in size
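Stably transfected Drosophila Schneider cells are the test system, with ROR gamma fused to Gal4 and luciferase under UAS control; luminescence is read after 20 hr of 700 uM copper sulfate induction at ambient temperature.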
ALOX12 inh – inhibitors of human 12S-lipoxygenase ALOX12. 1.1% of 580,000 active. AID 1671190. Potency, µM (top dose mostly 108 µM), without a hit: top-dose activity change, negative = inhibition, usual class: inhibitors. purified 12hLO, xylenol orange hydroperoxide absorbance
Target sequence (P18054 whole entry, looked up): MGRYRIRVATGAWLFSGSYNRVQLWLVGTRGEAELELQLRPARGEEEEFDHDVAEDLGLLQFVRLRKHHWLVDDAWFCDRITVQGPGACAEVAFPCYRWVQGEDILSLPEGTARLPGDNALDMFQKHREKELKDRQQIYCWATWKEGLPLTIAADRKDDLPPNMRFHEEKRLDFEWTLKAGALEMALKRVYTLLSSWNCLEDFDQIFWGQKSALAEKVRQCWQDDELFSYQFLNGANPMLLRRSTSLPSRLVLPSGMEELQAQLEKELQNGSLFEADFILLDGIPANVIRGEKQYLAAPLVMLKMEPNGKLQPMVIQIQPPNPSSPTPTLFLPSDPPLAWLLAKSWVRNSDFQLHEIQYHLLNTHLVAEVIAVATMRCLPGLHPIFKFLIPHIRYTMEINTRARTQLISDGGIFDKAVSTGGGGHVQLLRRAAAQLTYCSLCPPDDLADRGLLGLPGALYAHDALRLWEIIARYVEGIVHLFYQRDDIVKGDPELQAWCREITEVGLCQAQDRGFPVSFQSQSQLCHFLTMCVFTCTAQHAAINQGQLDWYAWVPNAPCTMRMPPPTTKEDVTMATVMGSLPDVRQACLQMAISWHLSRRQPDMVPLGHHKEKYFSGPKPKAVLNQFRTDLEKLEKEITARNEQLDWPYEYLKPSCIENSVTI
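Purified human 12hLO at 150 nM in 25 mM Hepes, 0.01% Triton X-100, pH 7.0, preincubated 15 min at room temperature with compound. Reaction started with 40 uM arachidonic acid, 30 min at room temperature. Hydroperoxide measured by Fe-xylenol orange, 573/405 nm absorbance ratio.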
TDP1 cell noCPT – qHTS for Inhibitors of human tyrosyl-DNA phosphodiesterase 1 (TDP1): qHTS in cells in absence of CPT | DT40 Tdp1-/- hTDP1 cells, no CPT, ATP luminescence, 48 h | Potency, µM (top dose mostly 46.2 µM), inactives show at the top dose activity change, negative = growth inhibition, actives largely listed as inhibitors | 15% of 420,000 active | AID 686978, 2013; also: nearly all actives have a fitted effect of over 55% in size
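Readout: luminescence from CellTiter-Glo after 30 min in the dark at RT. Cells: DT40 Tdp1-/- with stable hTDP1, 400/well. Exposure: compounds alone, ≥48 hr, 37 °C.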
ELG1 DNA repair – blocks ELG1-dependent DNA repair in HEK293T cells; 2.3% of 330,000 active; HEK293T ELG1-luciferase reporter, luminescence, 16 h; DNA damage induced by 5-fluorouridine; Potency, µM (top dose mostly 46.1 µM), for the others: top-dose activity change, negative = inhibition, actives largely listed as inhibitors; AID 504467; also: nearly all actives have a fitted effect of over 55% in size
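DMSO vehicle served as the neutral condition. Each well held 2,000 cells given 5-fluorouridine plus compound; after 16 hr at 37 °C/5% CO2, ONE-Glo was added and luciferase measured 30 min later.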
DT40 TDP1 CPT – growth inhibition of DT40 Tdp1-/-;hTDP1 cells with camptothecin (screen for TDP1 inhibitors) | chicken DT40 Tdp1-/-;hTDP1 cells + 20 nM CPT, ATP luminescence, 48 h | Potency, µM (highest dose often 46.2 µM), for inactives: at the highest dose activity change, negative = growth inhibition, actives largely listed as inhibitors | 12% of 420,000 active | AID 686979; also: nearly all actives have a fitted effect of over 55% in size
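Cell growth measured by CellTiter-Glo luminescence after a minimum 48 h, 37 C compound exposure with 20 nM CPT in Tdp1-knockout DT40 cells stably expressing hTDP1, seeded 400/well; qHTS titration format.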
VP16 counter – Gal4-VP16 reporter inhibition counter-screen. Drosophila S2 Gal4-VP16 UAS-luciferase, luminescence, 20 h. Potency, µM (top dose mostly 53.6 µM), for the others: at the top dose activity, negative = inhibition, usual class: inhibitors. 3.5% of 310,000 active;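 also: Gal4-VP16 expression switched on by copper sulfate through the metallothionein promoter; nearly all actives have a fitted effect of over 50% in size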
* hit, by the source's call; ? = inconclusive; · = no result given; [ ] = remark or other dose. Calls follow the shape of the dose curve; as a rule, active = well fitted curve in the direction sought with a large enough effect; inconclusive = small, poorly fitted or top-dose-only effect, or another doubt; inactive = no such curve, though single readings can be large; an effect the other way counts as inactive or inconclusive. % is scaled to controls: 0 for no effect and ±100 for the full control effect; potency is read from the fitted curve at half-maximal effect.

SMILES	RORg inh	ALOX12 inh	TDP1 cell noCPT	ELG1 DNA repair	DT40 TDP1 CPT	VP16 counter
NC1CCOCC1	·	10%	·	·	·	·
COC(=O)c1ccc(OC(=O)/C=C/c2ccco2)cc1	23%	-12%	-19%	14%	3%	10%
O=C(/C=C/c1ccc(Br)cc1)NC(=S)NNC(=O)c1ccco1	?	?	18µM*	?	?	?
CCNC(=S)NC(=NCc1cccnc1)Nc1nc(C)cc(C)n1	11µM*	-24%	?	-16%	0%	?
CCOC(=O)C1CCN(Cc2cc(=O)oc3ccc(O)cc23)CC1	·	11%	·	·	·	·
COc1ccc2[nH]c(-c3ccc(C)cc3)cc(=O)c2c1	10µM*	·	16µM*	?	13µM*	7.9µM*
Cc1ccnc2c1ccc1cccnc12	·	-12%	0.58µM*	?	1µM*	·
O=C(Nc1ccc(N2CCOCC2)cc1)c1cn2ccccc2n1	1%	3%	10µM*	?	13µM*	-8%
O=C(Cc1noc(C(=O)NC2CC2)n1)Nc1cccc2ncccc12	·	28%	·	·	·	·
Cc1occc1C(=O)N(C)Cc1nc(-c2ccc(Cl)cc2)no1	15%	-30%	21µM*	?	26µM*	1%
O=C(Nc1cccc(NC(=O)C2CC3CCCC(C2)C3=O)n1)C1CC2CCCC(C1)C2=O (configuration not stated)	?	190%	18µM*	?	?	?
C=C1CC2C3CC[C@@]4(OCOC45COCO5)[C@@]3(C)C(O)CC2[C@@]2(C)CCC(=O)C=C12 (some centres not stated)	7%	-9%	18µM*	?	?	-11%
CN1CCC(OC2CCN(C(=O)c3ccc(Br)o3)CC2)CC1	·	50%	·	·	·	·
CCCNC(=O)c1c[nH]c2ccc(S(=O)(=O)N(C)c3ccc(OCC)cc3)cc2c1=O	-33%	0%	23µM*	?	?	?
CC(C)CC(=O)Nc1ccc(NC(=O)c2ccccc2F)cc1	·	-12%	·	·	·	·
COCCCN(C(=S)Nc1c(C)cc(C)cc1C)C(C)c1ccccn1 (configuration not stated)	14µM*	?	21µM*	-8%	?	?
COc1cccc(-c2cc(C3CCN(C(=O)Nc4ccc5c(c4)OCCO5)CC3)[nH]n2)c1	·	-5%	·	·	·	·
CC(C)(Oc1ccc(Cl)cc1)C(=O)NCC(c1cccs1)N1CCOCC1 (configuration not stated)	·	-30%	18µM*	?	?	·
COc1cc(CNCCSc2nnnn2C)cc(Cl)c1OCc1ccccc1	·	-20%	?	·	?	·
CC(=O)N1CCN(C(=O)Cn2ccc3ccccc32)CC1	·	-24%	·	·	·	·
CCN1C(=O)C(=O)c2cc(C)ccc21	·	-5%	5.8µM*	?	4.6µM*	·
CNC(=O)c1noc([C@@H]2CC(F)(F)CN2C(=O)c2cccc(C)c2)n1	·	37%	·	·	·	·
COc1cc(C(=O)N[C@H](C(=O)NC2CCCc3ccccc32)C(C)C)cc(OC)c1OC (some centres not stated)	·	39%	?	21µM*	-21%	·
C=CC(=O)N1C/C(=C/c2ccc(Cl)cc2)C(=O)/C(=C\c2ccc(Cl)cc2)C1	·	-27%	0.41µM*	·	0.23µM*	·
COc1ccc(NC(=S)NC(NC(=O)c2ccccc2Cl)C(Cl)(Cl)Cl)c([N+](=O)[O-])c1 (configuration not stated)	?	?	?	?	?	-5%
SMILES	RORg inh	ALOX12 inh	TDP1 cell noCPT	ELG1 DNA repair	DT40 TDP1 CPT	VP16 counter
O=C(Cn1cnc2onc(-c3ccc(F)cc3)c2c1=O)Nc1cccc(C(F)(F)F)c1	·	?	21µM*	·	23µM*	·
Cc1ccc(-n2ncc(C(=O)NCc3ccccc3C)c2-n2cccc2)cc1	·	-16%	23µM*	·	?	·
CC(C)Cn1c(=O)c2ccccc2n2c(CCC(=O)N3CCN(c4ccccc4)CC3)nnc12	·	-19%	16µM*	·	?	·
CCOc1ccc(NC(=O)c2sc3nc4c(cc3c2N)CN(Cc2ccccc2)CC4)cc1	·	-1%	?	·	?	·
CCN(Cc1ccccc1)Cc1c(O)ccc2c(=O)c(-c3ccc(Cl)cc3)coc12	·	?	21µM*	·	?	·
COC(=O)C1C(=O)c2c([nH]c(C(=O)OC3CCCC3C)c2C)CC1C (configuration not stated)	?	-19%	13µM*	?	16µM*	11%
CCCCN(Cc1cc2cc(C)ccc2[nH]c1=O)C(=O)c1cccc(Cl)c1	·	-10%	?	·	?	·
CC1(C)CC(NC(=O)Nc2ccc(OC(F)F)cc2)CC(C)(C)N1	·	10%	·	·	·	·
CCN(CC)C(=S)SC1CCCCN(C(=O)c2ccccc2)C1=O (configuration not stated)	-26%	-3%	-2%	-3%	18µM*	-2%
c1ccc(CNc2ncnc3c2oc2ccccc23)nc1	20%	-8%	-15%	?	-12%	15%
CCOc1ccc(Cn2c(CNS(=O)(=O)c3c(C)cc(C)cc3C)nc3cccnc32)cc1	·	-15%	18µM*	·	?	·
CC(=O)NC(NC(C)=O)c1ccccc1F	·	-8%	·	·	·	·
COC(=O)c1ccc(NC(=O)C(=O)NCCc2csc3nc(-c4ccccc4F)nn23)cc1	·	-22%	-27%	·	-2%	·
Cc1ccc2nc(NC(=O)CCCc3nc4ccccc4s3)sc2c1	19%	144%	?	?	?	15%
COc1ccc(S(=O)(=O)c2c(N)n(Cc3ccco3)c3nc4ccccc4nc23)cc1	?	0%	-86%	?	18µM*	5%
CCCn1c(C2CC(=O)N(c3ccc(C)cc3)C2)nc2ccccc21 (configuration not stated)	1%	0%	0%	-15%	-20%	0%
COc1cccc(CNCCSc2nnnn2C)c1OCc1ccc(Cl)cc1	·	-15%	?	·	21µM*	·
Oc1oc(-c2ccccc2)nc1/C=N/c1nccs1	16µM*	-1%	-1%	?	-24%	?
CC1=C[C@@H](CN)[C@H](C(C)C)C[C@H]1Cc1nc2ccc(C)cc2[nH]1	·	-2%[176 µM]	·	·	·	·
NCC(=O)Nc1ccccn1	·	28%	·	·	·	·
